# From PubChem BioAssay (EPA / NIEHS)
# Activity calls are given as the source filed them. How the source made its calls: active means hit-call score of the fitted dose curve at least 0.9, where 1 is the maximum; inactive means score below 0.9.
# Assay: CCTE_Shafer_MEA_acute_per_burst_spike_number_mean: CCTE's Neural Acute Assay for Average Number of Spikes Per Burst, Shafer Lab (AID 2284015);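 further: hits are decreases in mean spikes per burst versus baseline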
# Procedure: CCTE_Shafer_MEA_acute assay is conducted using Axion Biosystems 48 well microelectrode array (MEA) plates and Maestro recording system. Each well of the MEA plate contains a grid of 16 microelectrodes embedded in the culture surface. Electrically active cells, such as neurons, can be cultured over the electrodes, and electrical activity in these cells can be recorded extracellularly. The spontaneous firing of neurons is captured from each electrode on a microsecond timescale providing both temporally and spatially precise data. […] The CCTE_Shafer_MEA_acute assay uses primary cultures of rat cortical neurons. As these cultures mature over time, neural networks develop functional activity and form cohesive networks in which electrical activity can be highly coordinated. Baseline 40-minute recordings are made on days post-plating 13 or 15, followed by a secondary 40-minute recording after chemical exposure.CCTE_Shafer_MEA_acute_per_burst_spike_number_mean is a component of the CCTE_Shafer_MEA_acute assay. It measures the average number of spikes (action potential firings) in a single-electrode burst (temporally-clustered group of spikes) during a recording in a microelectrode array (MEA) using Axion Biosystems Maestro 768 channel amplifier with the AxIS adaptive spike detector. The recordings before and after chemical treatment are used to calculate a percent change in the mean number of spikes per burst in each well.Data from the assay component CCTE_Shafer_MEA_acute_per_burst_spike_number_mean was analyzed into 1 assay endpoint. This assay endpoint, CCTE_Shafer_MEA_acute_per_burst_spike_number_mean, was analyzed in the negative analysis fitting direction relative to DMSO as the negative control and baseline of activity. Using a type of functional reporter, gain or loss-of-signal activity can be used to understand electrical activity.
# Spontaneous activity in the cortical cultures was recorded using an Axion Biosystems Maestro 768 channel amplifier and Axion Integrated Studios (AxIS) v1.8 (or later) software. The amplifier recorded from all channels simultaneously (gain = 1200 x; sampling rate = 12.5 kHz/channel): raw signals were filtered with a Butterworth band-pass filter (300-5000 Hz), which filters out slower local field potentials leaving only fast potentials, i.e., "spikes", arising from extracellular currents associated with action potentials (Pine 2006; Wheeler and Nam 2011). On-line spike detection of filtered signals was conducted with the AxIS adaptive spike detector, using a threshold of 8x the root mean squared (rms) noise on each channel. Any electrodes with rms noise levels greater than 5 uV were grounded (e.g., no data were recorded). Once grounded, an electrode was grounded for the duration of the experiment. All recordings were conducted at 37 C. Wells were deemed usable if on the day of the exposure >/= 10 electrodes were active (defined as >/= 5 spikes/min). On DIV 13 or 15, a minimum of three wells from one cortical culture preparation were treated with each compound (0.03-40 uM). Prior to recording baseline activity, each mwMEA plate was placed in the Maestro at 37 C and allowed to sit for 20 min while firing rates stabilized. Baseline activity (40 min) was recorded before the addition of each compound. An additional 40 min of spontaneous activity was recorded in the presence of each compound. Changes in network parameters relative to baseline were assessed following compound treatment.
Structure (SMILES),AC50,outcome
Oc1ccc(Cc2ccc(O)cc2)cc1,25.3 µM (active),–
CC(C)(C)c1ccccc1O,–,inactive
CC1(C)[C@H](C(=O)O[C@H](C#N)c2cccc(Oc3ccccc3)c2)[C@@H]1/C=C(\Cl)C(F)(F)F,0.679 µM (active),–
Clc1cccc(Cl)c1Cl,–,inactive
N#Cc1cccnc1,–,inactive
O=C(Cc1ccccc1)OCCc1ccccc1,–,inactive
CC(C)[C@@H](Nc1ccc(C(F)(F)F)cc1Cl)C(=O)OC(C#N)c1cccc(Oc2ccccc2)c1 (stereo not given in full),0.84 µM (active),–
CCCCCCCCCCCCc1cccc(S(=O)(=O)O)c1,–,inactive
Cc1ccccc1OP(=O)(Oc1ccccc1C)Oc1ccccc1C,27.8 µM (active),–
CCCCOC(=O)COC(=O)c1ccccc1C(=O)OCCCC,–,inactive
Oc1cc(Cl)c(Cl)cc1Cl,–,inactive
Cc1cc(C(F)(C(F)(F)F)C(F)(F)F)ccc1NC(=O)c1cccc(I)c1C(=O)NC(C)(C)CS(C)(=O)=O,20.7 µM (active),–
CS(=O)(=O)c1ccc(C(=O)C2C(=O)CCCC2=O)c(Cl)c1COCC(F)(F)F,–,inactive
OCCCCO,–,inactive
CN(C)C(=S)S,–,inactive
